# RBX1-CUL1 inh: inhibitors of human ROC1-CUL1 ubiquitin ligase activity; 140,000 compounds, 0.6% hits; P62877+Q13616; AID 1347404; inhibition, % at 10 µM; in vitro K48 di-Ub FRET, acceptor:donor ratio, 45 min; in the data active = inhibition above about 25%
# Numbers without * were called inactive. This excerpt belongs to a sample that is enriched for hits.
SMILES,RBX1-CUL1 inh
O=C(Cc1ccccc1Cl)c1ccc(O)c(O)c1O,101*
COc1cc(/C=C2\C(=O)NN(c3ccccc3)C2=O)cc(Cl)c1OCc1ccccc1C,19
COC(=O)c1cnn(-c2cc(Oc3ccccc3C)ncn2)c1C,5
O=S(Cc1ccccc1Cl)c1nc(Cl)ns1 (centres undefined),30*
COc1ccc(C2C3=C(N=c4s/c(=C/c5cccc(OC)c5O)c(=O)n42)c2ccccc2CC3)cc1 (centres undefined),-9
COc1cc(OC)c([N+](=O)[O-])cc1/C=C1\C(=O)NC(=S)N(C)C1=O,-7
c1ccc(C[n+]2cccc3c2CCCC3)nc1,45*
COc1ccc(NC(=O)CSc2nc(CSc3ccc(Cl)cc3)cc(=O)[nH]2)cc1,-7
CC(OCCCc1ccccc1)n1ccnc1 (centres undefined),1
CC1=C(C#N)c2nc(N)c(C#N)c(C)c2/C1=C\c1ccc(F)cc1,-5
CC(=O)Sc1ccc(N2C(=O)CCC2=O)cc1,37*
COc1ccc(S(=O)(=O)Nc2ccc(-c3cn4c(C)csc4n3)cc2)cc1,2
NC(N)=NC(N)=Nc1ccc(SC(F)F)cc1,6
CCOc1cc(C(c2c(C)[nH][nH]c2=O)c2c(C)[nH][nH]c2=O)cc(I)c1O,-2
COC(=O)c1ccc(N2NC(=O)/C(=C/c3ccc(-c4ccc(Cl)c(C(=O)O)c4)o3)C2=O)cc1,35*
Cc1nc(Sc2ccc3c(c2)OCCO3)c2c3c(sc2n1)CCCC3,7
CN(C)c1ccc(/C=C2\C(=O)NN(c3ccccc3)C2=O)cc1Br,-4
CCOc1ccc(C2CC(=O)Nc3c2c(=O)n(C)c(=O)n3C)cc1OC (centres undefined),-7
CC1=C(C(=O)Nc2ccccc2)C(c2ccc(F)cc2)n2c(s/c(=C/c3ccsc3)c2=O)=N1 (centres undefined),13
CCC(CC)C(=O)N1CCN(S(=O)(=O)c2ccc(F)cc2)CC1,7
COc1cc(/C=N/Nc2ccccc2)ccc1OC(=O)c1ccc(C)c(C)c1,-2
Cc1cccc(OCC(=O)NNc2ccc([N+](=O)[O-])cc2[N+](=O)[O-])c1,30*
CCc1ccc(N=C2NC(=O)/C(=C\c3cc(Cl)c(OCC#N)c(OC)c3)S2)cc1,8
CC(=O)c1sc2ccccc2c1OC(=O)c1ccccc1[N+](=O)[O-],2
Cc1ccc(C(=O)c2coc3c2C(=O)C(=O)c2ccccc2-3)cc1,4
SMILES,RBX1-CUL1 inh
Cc1cc(=O)oc2cc(OC(=O)c3ccc(=O)oc3)ccc12,8
O=C1N(Cc2cccc(F)c2F)CCCC1(O)CNC1CCCC1 (centres undefined),94*
C=CCn1c(SCC(=O)Nc2cccc(C(F)(F)F)c2)nc2scc(-c3ccco3)c2c1=O,34*
O=C(O)c1ccc2c(c1)C1C=CCC1C(C1CC=CCC1)N2 (centres undefined),101*
COC(=O)C1C(=N)OC2=C(C(=O)CCC2)C1c1cccc(Br)c1 (centres undefined),106*
CCCCCCCC1=NN2C(=N)/C(=C/c3ccc(-c4ccc(F)cc4)o3)C(=O)N=C2S1,8
CC1=Nc2nc(-c3ccccc3Cl)nn2C(c2cccc(O)c2)C1C(=O)Nc1ccccc1 (centres undefined),4
c1ccc(-c2cc(-c3ccccc3)n3ncc(-c4ccccc4)c3n2)cc1,-4
O=C1NC(=Nc2ccccc2)S/C1=C/c1ccc(-c2ccc(Cl)cc2Cl)o1,-3
Cc1ccc(Nc2cccc3ccccc23)cc1,-3
C[n+]1c2ccccc2n2nc3c(cc21)c1cccnc1c1ncccc31,-4
CC(=O)c1sc(N2C(=O)C(=O)C(C(=O)c3cc4ccccc4o3)C2c2ccc(O)cc2)nc1C (centres undefined),11
Cn1c(=O)c2c(nc(NCCN)n2Cc2ccc(Cl)cc2)n(C)c1=O,27*
CN1C(=O)CC(CC(=O)N2CCCCC2c2nccn2C)(c2ccc(-c3ccccc3)cc2)C1=O (centres undefined),2
O=C(Nc1ccccc1F)c1onc2c1CCCC2,0
COCC(=O)Nc1ccccc1C(=O)O,0
CCC(CO)NCc1cccn1C (centres undefined),0
COc1ccc(C(=O)C2CCCN(Cc3cccc(C(C)=O)c3)C2)cc1F (centres undefined),5
O=C(Nc1ccc2oc(-c3cccc(F)c3)nc2c1)c1cc2ccccc2o1,3
N#Cc1ccc(NC(=O)c2sc3nc4c(cc3c2N)CCC4)cc1,-6
Cc1ccccc1NC(=O)COc1ccc(N(C)C(=O)c2ccccc2)cc1,4
Cc1[nH]n(-c2ccccc2)c(=O)c1C(c1cccc(OCc2ccc(Cl)cc2)c1)c1c(C)[nH]n(-c2ccccc2)c1=O,10
O=C(O)c1cccc(NC(=O)c2ccc3c(c2)C(=O)N(C2CCCCC2)C3=O)c1,26*
O=c1oc2c(cc(NS(=O)(=O)c3ccc4ccccc4c3)c3ccccc32)s1,12
CCc1cccc(C)c1NC(=O)CCn1nc(C)c2c(C)n(-c3ccccc3)nc2c1=O,2
SMILES,RBX1-CUL1 inh
CCOC(=O)c1c(NC(=O)c2cccs2)sc(C)c1-c1ccc(OC)cc1,3
CCC(=O)Nc1ccc(Cl)c(NC(=S)NC(=O)c2ccc3ccccc3c2)c1,-6
O=C(N/N=C/c1ccc(-c2cccc(C(=O)O)c2)o1)Nc1ccc(Cl)cc1,1
CCOc1ccc(/C=C/C(=O)Nc2ccc(S(=O)(=O)Nc3cc(C)nc(C)n3)cc2)cc1OC,19
O=C(Nc1ccnn1C1CCN(C(=O)CCOc2ccccc2)CC1)C1CC1,4
O=C1NC(=S)N(c2cccc(Br)c2)C(=O)/C1=C/c1ccccc1O,-8
O=C(Nc1ccc(Oc2ccccc2)cc1)c1ccncc1,4
CCOC(=O)Cn1cc(/C=C2\C(=O)NC(=O)N(Cc3ccccc3)C2=O)c2ccccc21,1
O=C(Cc1ccccc1Cl)N1CCN(c2ncccn2)CC1,9
Cc1ccnc(NS(=O)(=O)c2ccc(I)cc2)c1,5
Cc1ccc(/C=C2\C(=O)Nc3ccc(Br)cc32)cc1C,1
O=C(O)c1cccc(-c2ccc(CNC3CCCC3)o2)c1,-6
Cc1cccc(N2NC(=O)/C(=C/c3ccc(-c4ccc(S(N)(=O)=O)cc4)o3)C2=O)c1,32*
Cc1ccc(Cn2c(CNC(=O)c3cccc(C)c3)nc3ccccc32)cc1,-1
COc1cc(/C=C2\C(=O)NN(c3ccccc3)C2=O)cc(Cl)c1OCCOc1ccc(Cl)c(C)c1,12
O=C(OCc1ccc2c(c1)OCO2)c1ccc2c(c1)OCO2,-6
CC(=O)c1sc(NC(=O)c2cc(F)c(F)cc2Cl)nc1C,0
O=C1CC(n2nnn(-c3cccc(Cl)c3)c2=S)C2COC1O2 (centres undefined),-8
CCCCC(=O)Nc1ccc2c(c1)c1ccccc1n2CC,0
C=C(C)C(=O)Oc1ccccc1Oc1c(F)c(F)c(Oc2ccccc2OC(=O)C(=C)C)c(F)c1F,0
COC(=O)c1cnc2nc(-c3ccccc3)nn2c1C,8
Cc1cc(/C=C2\SC(=Nc3ccc(F)cc3)NC2=O)c(C)n1-c1ccc(S(N)(=O)=O)cc1,-5
Cc1nnc(N2C(=O)C(=O)C(C(=O)c3cc4ccccc4o3)C2c2cccc(Oc3ccccc3)c2)s1 (centres undefined),35*
CN(C)CCCC1(O)c2ccccc2CS(=O)(=O)c2sccc21 (centres undefined),10
Cc1ccc(N2C(=O)/C(=C\c3ccc(-c4ccc(Br)cc4[N+](=O)[O-])o3)C(=O)N(c3ccccc3)C2=S)cc1C,56*
CCN1/C(=C\C=C/C2C=Cc3ccccc3N2CC)C=Cc2ccccc21 (centres undefined),57*

# Screens deposited in PubChem by Pan Lab, Icahn School of Medicine at Mount Sinai.
